# This is a sample that favours compounds with a hit; in the whole collection about 4.6% have one here.
# Tau fluor cs: counter-screen for tau fibril formation inhibitors; Potency, µM (top dose mostly 57.7 µM), for the others: at the highest dose activity change, negative = decrease; 0.93% of 280,000 active; AID 1463; tau K18 P301L Alexa594 fluorescence, heparin fibrillization; note: potency is the fitted concentration of half-maximal effect; nearly all actives have a fitted effect of over 55% in size
#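 Human K18 P301L tau (15 uM unlabeled plus 0.24 uM Alexa 594-labeled, final) in 100 mM sodium acetate pH 7 was mixed with compound and 20 uM heparin and incubated 6 hr at 37 C.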
# Tau FP inhib: inhibitors of human tau fibril formation. K18 P301L tau heparin fibrillization, Alexa594 FP, 6 h. 0.39% of 280,000 active. P10636. Potency, µM (series often up to 57.7 µM), for the others: top-dose activity, negative = inhibition, most hits filed as inhibitors. AID 1468; note: potency is the fitted concentration of half-maximal effect; nearly all actives have a fitted effect of over 55% in size
#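 K18 P301L tau (15 uM unlabeled/0.24 uM Alexa 594-labeled, final) + compound + heparin 20 uM final; 100 mM NaOAc pH 7; 6 hr 37 C; ThT 30 uM final added, 1 hr RT; FP ex 555/em 632 nm.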
# TexasRed fluor: counter-screen for TRb-SRC2 inhibitors: fluorescence interference | 0.29% of 280,000 active | TRb/SRC2 Texas Red total fluorescence interference | AID 1479 | Potency, µM (series often up to 106 µM), for the others: at the highest dose fluorescence change, negative = quenching; active = well fitted curve in either direction with a large enough effect; inconclusive = small, poorly fitted or top-dose-only effect; note: potency is the fitted concentration of half-maximal effect
#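 Human TRb ligand-binding domain at 0.6 uM with 20 nM Texas Red SRC2 peptide in Tris buffer containing 1 uM T3 and 5% DMSO, incubated with compound 5 h at ambient temperature. Total fluorescence (555/632 nm) calculated as parallel + 2 × perpendicular.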
# TRb-SRC2 inh: inhibitors of human thyroid hormone receptor beta-SRC2 interaction; P10828; TRbeta-SRC2 peptide binding, fluorescence polarization; receptor liganded with 1 µM T3; Potency, µM (top dose mostly 106 µM), for inactives: at the highest dose activity change, negative = inhibition, hits mostly inhibitors; 0.065% of 280,000 active; AID 1469;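 note: potency is the fitted concentration of half-maximal effect; plate controls were bound peptide for no effect and peptide without receptor for full effect; nearly all actives have a fitted effect of over 50% in size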
# Target sequence (P10828 whole entry, looked up): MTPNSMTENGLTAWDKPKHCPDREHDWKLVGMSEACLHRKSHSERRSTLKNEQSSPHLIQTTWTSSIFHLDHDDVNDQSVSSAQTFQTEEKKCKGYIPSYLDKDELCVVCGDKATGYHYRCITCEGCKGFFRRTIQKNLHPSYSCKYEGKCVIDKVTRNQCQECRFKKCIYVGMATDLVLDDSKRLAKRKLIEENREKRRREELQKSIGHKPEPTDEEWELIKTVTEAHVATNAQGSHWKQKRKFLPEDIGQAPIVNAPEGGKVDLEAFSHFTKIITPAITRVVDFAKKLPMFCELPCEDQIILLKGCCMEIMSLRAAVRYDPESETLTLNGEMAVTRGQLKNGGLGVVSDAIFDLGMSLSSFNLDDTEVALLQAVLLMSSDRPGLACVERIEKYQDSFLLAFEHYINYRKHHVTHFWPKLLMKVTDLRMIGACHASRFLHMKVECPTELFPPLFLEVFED
#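 Assay buffer: 20 mM Tris-HCl, 100 mM NaCl, 10% glycerol, 1 mM EDTA, 0.01% NP-40, 1 mM DTT, 1 uM T3, 5% DMSO; TRb LBD 0.6 uM, Texas Red SRC2 20 nM; FP after 5 hr.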
# PNC assembly inh: perinucleolar compartment assembly inhibition; activity change (PNC), negative = inhibition, % at 10 µM; 3.1% of 140,000 active; AID 2417; PC3M PTB-GFP, PNC prevalence imaging, 16 h; stronger effect = lower value;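 active = readout at or below -70, meaning at least 70% loss of cells showing the perinucleolar compartment, a nuclear body marking cancer cells; inconclusive = readout between -30 and a set limit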;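 note: plate controls were DMSO wells for no effect and camptothecin positive control wells for full effect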
#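 Compounds are pinned in duplicate onto adhered PC3M cells stably expressing GFP-tagged PTB and incubated 16 h at 37 C. Cells are then fixed, nuclei stained with Hoechst, and PNC-positive cells counted.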
# Tau fibril ThT: blocks human tau fibril formation measured by thioflavin T; recombinant tau K18 P301L (four-repeat tau fragment), heparin-induced fibrillization, ThT fluorescence; Potency, µM (titrated, usually from 57.4 µM), inactives show at the highest dose activity, negative = inhibition, most hits filed as inhibitors; P10636; 2.1% of 270,000 active; note: potency is the fitted concentration of half-maximal effect; nearly all actives have a fitted effect of over 55% in size
#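 Recombinant human tau K18 fragment […] carrying P301L, 15 uM unlabeled plus 0.24 uM Alexa 594-labeled, was fibrillized with 20 uM heparin in 100 mM sodium acetate pH 7 for 6 hr at 37 C; 30 uM ThT fluorescence read after 1 hr.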
# Numbers without * were called inactive; ? = inconclusive; / = no result shown; [ ] = dose if it differs, or a comment. Unless noted, calls come from the whole dose curve; as a rule, active = well fitted curve in the direction sought with a large enough effect; inconclusive = small, poorly fitted or top-dose-only effect, or another doubt; inactive = no such curve, though single readings can be large; an effect the other way counts as inactive or inconclusive. Unless noted, % is set by controls: 0 for no effect and ±100 for the full control effect.
SMILES,Tau fluor cs,Tau FP inhib,TexasRed fluor,TRb-SRC2 inh,PNC assembly inh,Tau fibril ThT
COc1ccc(Cn2c(O)cc(=O)[nH]c2=O)cc1,-13%,-15%,9%,26%,31,?
COc1ccc2c(CC(=O)Nc3ccccc3OC)coc2c1,-8%,-5%,-1%,-10%,/,-6%
CCOCC(O)CNc1ccccc1 (stereo not given),-8%,1%,-1%,9%,17,-9%
COC1(NS(=O)(=O)c2ccc(Br)cc2)C(C)=CC(=O)C=C1C,-6%,3%,0%,0%,/,-10%
Cc1ccsc1/C=N/NC(=O)c1cccnc1,-9%,-2%,-2%,-8%,/,-10%
C/C(=N\NC(=O)c1ccc(NS(=O)(=O)c2cccs2)cc1)c1cccs1,-1%,7%,1%,2%,/,5%
O=C(O/N=C\c1ccc(N2CCOCC2)c([N+](=O)[O-])c1)c1ccc(F)cc1,-20%,-1%,-1%,0%,-1,5µM*
NC(=S)n1[nH]c(-c2ccc([N+](=O)[O-])cc2)c(N=Nc2ccccc2[N+](=O)[O-])c1=O,-26%,-1%,-2%,-5%,/,?
O=Cc1s/c(=N\S(=O)(=O)c2ccccc2)n(CCCCl)c1Cl,-12%,?,0%,-1%,/,28µM*
CC(C)COP(=O)(CNC(=O)CN1C(=O)c2ccccc2S1(=O)=O)OCC(C)C,-4%,-8%,-5%,6%,-82*,-1%
COc1cc2c(cc1OC)C1(CCCC1)C(N)=C2C#N,-6%,8%,-6%,-2%,-100*,-7%
O=C(N/N=C/c1ccc(-c2ccc([N+](=O)[O-])cc2)o1)C(O)c1ccccc1 (stereo not given),?,6%,-7%,-13%,21,16µM*
CC(=O)c1cccc2c(O)c(C3=Nc4ccccc4C3=O)[nH]c12,?,?,0%,6%,-22,3.5µM*
COc1ccc(C2=C(C)C(=O)N(Cc3ccc(C(=O)NCc4ccc(C)cc4)cc3)S2(=O)=O)cc1,-3%,3%,0%,2%,/,4%
COc1ccc(NC(=O)CN(c2ccc(C)cc2)S(=O)(=O)c2cccs2)cc1,-13%,-1%,-1%,-3%,/,9%
C/C(=N\NC(=O)c1cccc(Cl)c1)c1cccc(NC(=O)C(C)C)c1,-2%,-4%,-1%,-13%,14,-2%
COc1ccnc(NCc2ccc(Cl)cc2)c1C#N,-2%,-12%,2%,-8%,?,0%
COc1ccc(N2CC(NC(=O)C(=O)c3c(C)[nH]c4ccccc34)CC2=O)cc1 (stereo not given),-2%,-6%,1%,4%,/,-5%
COCCNC(=O)CN(C(=O)CCC(=O)Nc1ccccn1)c1ccc(F)c(Cl)c1,?,7%,-5%,-1%,-24,6.3µM*
O=C(/C=C/c1ccco1)NCC1(c2ccccc2)CCCC1,-1%,2%,0%,0%,-109*,-10%
O=C(O)CSc1c2c(nc3cc(C(=O)NCCN4CCOCC4)ccc13)CCC2,-8%,6%,50µM*[fluorescent],-12%,/,-17%
COC(=O)CCc1c(C)nc(N)[nH]c1=O,2%,5%,0%,0%,-112*,-5%
O=C(O)COc1ccccc1/C=N/Nc1ccc(S(=O)(=O)Nc2ccc(Cl)cc2)cc1[N+](=O)[O-],?,?,-11%,-8%,/,14µM*
COC(=O)c1ccc2nc(C)cc(Nc3ccc(O)cc3)c2c1,-24%,5%,-3%,1%,/,-17%
O=C(CN1C(=O)NC(Cc2c[nH]c3ccccc23)C1=O)Nc1cccc(S(=O)(=O)N2CCCCCC2)c1 (stereo not given),14µM*[quencher],-10%,-1%,-2%,14,-4%
CC(=O)Nc1ccc(C(=O)N/N=C/c2ccc(F)cc2)cc1,2%,-4%,-2%,3%,/,-7%

# High-throughput results from PubChem BioAssay.
